The values that follow come from publication PMC7862700, “An all-to-all approach to the identification of sequence-specific readers for epigenetic DNA modifications on cytosine”.

Common to all, as to test: DAPPL (digital affinity profiling via proximity ligation, sequencing); 10 mM Tris-HCl pH 7.5, 50 mM NaCl, 1 mM DTT, 4% glycerol, room temperature, 30 min; GST-TFs on glutathione beads, 16-mer random dsDNA library, 0.1% formaldehyde crosslink after washing; high values mean tight binding
In one assay the target is T1, FEV (Homo sapiens, UniProt Q99581 1-238).
T1 sequence: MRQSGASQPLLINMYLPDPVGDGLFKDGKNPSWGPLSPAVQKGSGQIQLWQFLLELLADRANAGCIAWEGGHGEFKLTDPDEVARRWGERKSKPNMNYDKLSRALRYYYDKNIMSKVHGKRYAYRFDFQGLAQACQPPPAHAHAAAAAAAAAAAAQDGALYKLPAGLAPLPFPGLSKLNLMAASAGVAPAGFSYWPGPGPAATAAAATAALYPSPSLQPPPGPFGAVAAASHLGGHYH
The settings on record: protein: recombinant; tags: N-terminal GST; dsDNA, one strand shown. The procedure, abridged:
(§1)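 Each value of binding signal is a hexamer's read frequency for a factor divided by the same hexamer's frequency in the tag-only sample. Barcoded, bead-captured GST fusions of human transcription factors made in yeast were pooled with that sample and incubated with 200 nmole of a random double-stranded 16-mer DNA library in Tris/NaCl/DTT/glycerol buffer at room temperature for 30 min. Washing, 0.1% formaldehyde crosslinking, proximity ligation, PCR and Illumina NextSeq500 sequencing followed.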

The next assay addresses ETV5 (Homo sapiens, UniProt P41161 1-510). As to conditions: protein: recombinant; tags: N-terminal GST; dsDNA, one strand shown. The procedure, abridged:
as §1

The target of the next assay is HSF1 (Homo sapiens, UniProt Q00613 1-529). The settings on record: protein: recombinant; tags: N-terminal GST; chain copies: 3; dsDNA, one strand shown. In short, it runs like this:
as §1

A further assay addresses T2, SPIC (Homo sapiens, UniProt Q8N5J4 1-248).
T2 sequence: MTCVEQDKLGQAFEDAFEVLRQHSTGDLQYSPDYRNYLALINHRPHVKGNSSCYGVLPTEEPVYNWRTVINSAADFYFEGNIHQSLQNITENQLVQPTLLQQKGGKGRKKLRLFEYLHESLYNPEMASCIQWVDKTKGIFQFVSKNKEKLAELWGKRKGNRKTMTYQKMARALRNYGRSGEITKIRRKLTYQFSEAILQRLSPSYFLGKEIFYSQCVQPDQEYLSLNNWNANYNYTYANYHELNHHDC
The settings on record: protein: recombinant; tags: N-terminal GST; dsDNA, one strand shown. The procedure, abridged:
as §1

The next assay has as its target ELF4 (Homo sapiens, UniProt Q99607 1-663). The settings on record: protein: recombinant; tags: N-terminal GST; dsDNA, one strand shown. In short, it runs like this: as §1
The target of a further assay is T3, ELK4 (Homo sapiens, UniProt P28324-2 1-405).
T3 sequence: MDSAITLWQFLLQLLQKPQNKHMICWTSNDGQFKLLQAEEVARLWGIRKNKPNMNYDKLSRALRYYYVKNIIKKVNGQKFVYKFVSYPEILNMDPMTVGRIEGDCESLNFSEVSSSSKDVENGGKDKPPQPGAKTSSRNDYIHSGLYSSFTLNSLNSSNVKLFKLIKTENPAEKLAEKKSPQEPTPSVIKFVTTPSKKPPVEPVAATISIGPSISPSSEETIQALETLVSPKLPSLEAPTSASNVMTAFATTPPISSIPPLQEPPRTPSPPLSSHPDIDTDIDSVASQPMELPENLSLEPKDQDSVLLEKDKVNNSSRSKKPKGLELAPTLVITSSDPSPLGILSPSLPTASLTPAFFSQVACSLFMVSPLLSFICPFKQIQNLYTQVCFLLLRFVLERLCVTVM
The settings on record: protein: recombinant; tags: N-terminal GST; dsDNA, one strand shown. In short, it runs like this:
as §1

The target of another assay is T4, ETV2 (Homo sapiens, UniProt O00321 1-342).
T4 sequence: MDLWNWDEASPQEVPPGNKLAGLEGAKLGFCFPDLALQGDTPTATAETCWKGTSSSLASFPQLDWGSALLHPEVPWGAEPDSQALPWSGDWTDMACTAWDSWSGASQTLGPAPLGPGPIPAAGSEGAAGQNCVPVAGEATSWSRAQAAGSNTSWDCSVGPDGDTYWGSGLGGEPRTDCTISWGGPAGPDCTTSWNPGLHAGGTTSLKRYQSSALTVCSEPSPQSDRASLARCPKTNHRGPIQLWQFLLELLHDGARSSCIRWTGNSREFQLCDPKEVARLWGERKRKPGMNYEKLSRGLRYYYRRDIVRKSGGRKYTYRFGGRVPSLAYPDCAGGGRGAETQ
The settings on record: protein: recombinant; tags: N-terminal GST; dsDNA, one strand shown. The procedure, abridged: as §1

The target of a further assay is T5, ELF3 (Homo sapiens, UniProt P78545 1-371).
T5 sequence: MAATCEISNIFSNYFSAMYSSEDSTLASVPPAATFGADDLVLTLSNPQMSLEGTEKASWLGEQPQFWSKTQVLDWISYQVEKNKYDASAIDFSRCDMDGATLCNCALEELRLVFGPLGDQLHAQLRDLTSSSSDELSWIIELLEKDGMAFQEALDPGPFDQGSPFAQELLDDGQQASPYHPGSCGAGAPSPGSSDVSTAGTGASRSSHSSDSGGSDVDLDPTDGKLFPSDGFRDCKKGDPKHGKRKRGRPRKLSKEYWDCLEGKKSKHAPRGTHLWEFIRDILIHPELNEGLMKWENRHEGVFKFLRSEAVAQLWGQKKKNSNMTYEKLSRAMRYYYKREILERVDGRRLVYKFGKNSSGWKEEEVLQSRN
The settings on record: protein: recombinant; tags: N-terminal GST; dsDNA, one strand shown. The procedure, abridged: as §1

The next assay deals with CRX (Homo sapiens, UniProt O43186 1-299). The settings on record: protein: recombinant; tags: N-terminal GST; dsDNA, one strand shown. In short, it runs like this:
as §1

Another assay deals with ETV1 (Homo sapiens, UniProt P50549 1-477). The settings on record: protein: recombinant; tags: N-terminal GST; dsDNA, one strand shown. In short, it runs like this: as §1
Chain of ETV1 (P50549 whole entry): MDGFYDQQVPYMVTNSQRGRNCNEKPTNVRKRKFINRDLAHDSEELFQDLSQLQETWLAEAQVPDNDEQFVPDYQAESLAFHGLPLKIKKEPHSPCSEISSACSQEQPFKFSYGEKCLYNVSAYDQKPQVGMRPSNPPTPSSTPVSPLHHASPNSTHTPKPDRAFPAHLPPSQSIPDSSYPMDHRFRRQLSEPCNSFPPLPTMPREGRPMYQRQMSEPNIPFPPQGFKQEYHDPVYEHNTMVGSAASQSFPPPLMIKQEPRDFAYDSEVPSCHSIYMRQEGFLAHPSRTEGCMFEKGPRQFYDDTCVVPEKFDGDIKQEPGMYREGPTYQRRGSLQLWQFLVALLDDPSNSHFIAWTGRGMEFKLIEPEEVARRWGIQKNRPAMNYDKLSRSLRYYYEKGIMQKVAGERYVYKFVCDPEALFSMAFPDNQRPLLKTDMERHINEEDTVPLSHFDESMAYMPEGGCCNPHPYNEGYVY
A further assay concerns the target T6, ERF (Homo sapiens, UniProt P50548 1-548).
T6 sequence: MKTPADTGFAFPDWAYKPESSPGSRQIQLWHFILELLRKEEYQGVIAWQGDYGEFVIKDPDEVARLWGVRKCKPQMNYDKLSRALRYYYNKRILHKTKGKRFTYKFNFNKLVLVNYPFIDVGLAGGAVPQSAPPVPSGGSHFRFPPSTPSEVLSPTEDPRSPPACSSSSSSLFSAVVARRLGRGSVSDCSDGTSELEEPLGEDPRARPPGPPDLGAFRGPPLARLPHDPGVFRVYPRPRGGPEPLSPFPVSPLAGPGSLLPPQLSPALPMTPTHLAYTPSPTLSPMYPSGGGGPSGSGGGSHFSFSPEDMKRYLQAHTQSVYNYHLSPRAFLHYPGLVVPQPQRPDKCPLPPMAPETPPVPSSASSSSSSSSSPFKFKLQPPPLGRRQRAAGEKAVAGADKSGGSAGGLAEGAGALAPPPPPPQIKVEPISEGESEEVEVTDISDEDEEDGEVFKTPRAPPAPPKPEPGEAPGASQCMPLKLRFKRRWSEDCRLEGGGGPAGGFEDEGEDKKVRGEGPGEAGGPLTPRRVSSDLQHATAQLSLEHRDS
The settings on record: protein: recombinant; tags: N-terminal GST; dsDNA, one strand shown. The procedure, abridged: as §1

The target in another assay is T7, ETV3L (Homo sapiens, UniProt Q6ZN32 1-361).
T7 sequence: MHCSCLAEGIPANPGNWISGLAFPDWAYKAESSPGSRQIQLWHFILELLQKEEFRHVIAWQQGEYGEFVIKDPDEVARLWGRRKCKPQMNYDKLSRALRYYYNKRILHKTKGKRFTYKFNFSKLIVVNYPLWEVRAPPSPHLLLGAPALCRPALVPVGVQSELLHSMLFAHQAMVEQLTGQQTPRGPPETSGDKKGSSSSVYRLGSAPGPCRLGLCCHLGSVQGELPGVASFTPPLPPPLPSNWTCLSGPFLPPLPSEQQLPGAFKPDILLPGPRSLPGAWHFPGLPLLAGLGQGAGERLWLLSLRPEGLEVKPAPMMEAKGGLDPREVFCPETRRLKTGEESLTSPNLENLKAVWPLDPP
The settings on record: protein: recombinant; tags: N-terminal GST; dsDNA, one strand shown. In short, it runs like this: as §1

The target in another assay is T8, ETS2 (Homo sapiens, UniProt P15036 1-469).
T8 sequence: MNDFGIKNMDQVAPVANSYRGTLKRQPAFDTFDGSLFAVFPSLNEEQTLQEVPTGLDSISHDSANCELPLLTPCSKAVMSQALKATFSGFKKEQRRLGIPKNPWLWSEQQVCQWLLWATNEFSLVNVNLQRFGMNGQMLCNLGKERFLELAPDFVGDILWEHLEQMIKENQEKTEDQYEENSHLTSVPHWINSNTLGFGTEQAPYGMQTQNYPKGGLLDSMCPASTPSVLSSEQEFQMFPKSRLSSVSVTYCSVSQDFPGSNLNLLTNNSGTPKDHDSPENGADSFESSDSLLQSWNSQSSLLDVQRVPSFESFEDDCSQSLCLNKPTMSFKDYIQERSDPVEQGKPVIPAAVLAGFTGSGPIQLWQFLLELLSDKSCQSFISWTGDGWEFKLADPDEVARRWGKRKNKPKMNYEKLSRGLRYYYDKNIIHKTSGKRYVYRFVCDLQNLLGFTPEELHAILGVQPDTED
The settings on record: protein: recombinant; tags: N-terminal GST; dsDNA, one strand shown. In short, it runs like this:
as §1

Another assay has as its target T9, SPDEF (Homo sapiens, UniProt O95238 1-335).
T9 sequence: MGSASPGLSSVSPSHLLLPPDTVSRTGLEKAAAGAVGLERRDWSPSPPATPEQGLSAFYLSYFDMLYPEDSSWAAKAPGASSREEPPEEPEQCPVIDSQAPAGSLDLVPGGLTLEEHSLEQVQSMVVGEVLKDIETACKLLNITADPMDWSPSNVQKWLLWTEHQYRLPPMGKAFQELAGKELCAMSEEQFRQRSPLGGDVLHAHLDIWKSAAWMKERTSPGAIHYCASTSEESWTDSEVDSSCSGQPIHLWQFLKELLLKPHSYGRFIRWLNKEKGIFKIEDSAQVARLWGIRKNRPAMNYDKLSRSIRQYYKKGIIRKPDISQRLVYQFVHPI
The settings on record: protein: recombinant; tags: N-terminal GST; dsDNA, one strand shown. In short, it runs like this:
as §1

Another assay concerns the target T10, ETV7 (Homo sapiens, UniProt Q9Y603 1-341).
T10 sequence: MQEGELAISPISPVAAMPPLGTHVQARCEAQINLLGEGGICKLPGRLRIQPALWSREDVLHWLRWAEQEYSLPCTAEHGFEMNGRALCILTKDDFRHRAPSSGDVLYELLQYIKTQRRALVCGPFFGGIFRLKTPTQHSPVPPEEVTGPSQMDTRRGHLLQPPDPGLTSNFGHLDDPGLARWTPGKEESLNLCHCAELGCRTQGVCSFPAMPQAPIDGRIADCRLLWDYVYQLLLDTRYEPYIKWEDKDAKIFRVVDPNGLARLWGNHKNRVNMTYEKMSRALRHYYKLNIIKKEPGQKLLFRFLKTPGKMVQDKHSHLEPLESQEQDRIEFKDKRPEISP
As to conditions: protein: recombinant; tags: N-terminal GST; dsDNA, one strand shown. The procedure, abridged: as §1

In the next assay the target is T11, ELF5 (Homo sapiens, UniProt Q9UKW6-2 1-255).
T11 sequence: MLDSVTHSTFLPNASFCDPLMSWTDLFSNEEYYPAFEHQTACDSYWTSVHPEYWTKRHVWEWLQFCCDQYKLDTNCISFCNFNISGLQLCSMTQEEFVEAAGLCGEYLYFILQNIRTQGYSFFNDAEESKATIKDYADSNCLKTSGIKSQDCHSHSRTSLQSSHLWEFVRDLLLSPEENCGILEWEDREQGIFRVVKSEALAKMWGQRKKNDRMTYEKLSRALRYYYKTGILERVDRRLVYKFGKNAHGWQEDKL
As to conditions: protein: recombinant; tags: N-terminal GST; dsDNA, one strand shown. The procedure, abridged: as §1

The target in a further assay is T12, ETV3 (Homo sapiens, UniProt P41162-2 1-143).
T12 sequence: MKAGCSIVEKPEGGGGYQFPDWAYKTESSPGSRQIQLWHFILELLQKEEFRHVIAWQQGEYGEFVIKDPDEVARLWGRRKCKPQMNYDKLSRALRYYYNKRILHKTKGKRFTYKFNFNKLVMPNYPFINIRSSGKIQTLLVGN
As to conditions: protein: recombinant; tags: N-terminal GST; dsDNA, one strand shown. The procedure, abridged:
as §1

In another assay the target is ETV6 (Homo sapiens, UniProt P41212 1-452). As to conditions: protein: recombinant; tags: N-terminal GST; dsDNA, one strand shown. In short, it runs like this:
as §1

Chain of ETV6 (P41212 whole entry): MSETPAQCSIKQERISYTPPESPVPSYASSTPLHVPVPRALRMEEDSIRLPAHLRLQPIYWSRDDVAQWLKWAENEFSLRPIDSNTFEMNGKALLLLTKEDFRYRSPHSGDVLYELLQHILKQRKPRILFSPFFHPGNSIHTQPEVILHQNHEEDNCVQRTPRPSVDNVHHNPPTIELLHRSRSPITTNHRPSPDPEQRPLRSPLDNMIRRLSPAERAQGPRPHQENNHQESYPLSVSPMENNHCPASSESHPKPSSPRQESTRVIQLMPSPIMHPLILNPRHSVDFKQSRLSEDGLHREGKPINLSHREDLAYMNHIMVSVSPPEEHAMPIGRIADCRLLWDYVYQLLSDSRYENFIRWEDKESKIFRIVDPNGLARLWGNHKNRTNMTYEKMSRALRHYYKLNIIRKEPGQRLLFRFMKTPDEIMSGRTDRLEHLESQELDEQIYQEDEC
Chain of ELF4 (Q99607 whole entry): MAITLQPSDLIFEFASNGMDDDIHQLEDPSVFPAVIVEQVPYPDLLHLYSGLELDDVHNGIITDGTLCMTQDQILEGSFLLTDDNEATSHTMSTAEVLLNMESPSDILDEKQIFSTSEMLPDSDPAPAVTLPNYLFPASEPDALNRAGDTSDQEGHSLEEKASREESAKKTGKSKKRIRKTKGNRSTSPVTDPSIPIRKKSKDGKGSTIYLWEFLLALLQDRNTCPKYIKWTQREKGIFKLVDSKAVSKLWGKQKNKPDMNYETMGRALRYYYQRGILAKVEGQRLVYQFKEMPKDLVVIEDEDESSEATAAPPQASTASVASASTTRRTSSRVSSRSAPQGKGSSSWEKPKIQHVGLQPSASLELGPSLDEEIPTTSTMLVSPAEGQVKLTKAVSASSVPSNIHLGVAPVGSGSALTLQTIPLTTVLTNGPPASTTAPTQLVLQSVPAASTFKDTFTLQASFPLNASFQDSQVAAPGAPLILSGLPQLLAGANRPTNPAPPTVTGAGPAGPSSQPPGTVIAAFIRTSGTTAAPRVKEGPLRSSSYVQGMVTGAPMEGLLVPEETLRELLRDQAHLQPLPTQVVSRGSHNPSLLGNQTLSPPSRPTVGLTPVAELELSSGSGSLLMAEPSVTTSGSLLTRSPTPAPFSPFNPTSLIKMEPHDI
Chain of ETV5 (P41161 whole entry): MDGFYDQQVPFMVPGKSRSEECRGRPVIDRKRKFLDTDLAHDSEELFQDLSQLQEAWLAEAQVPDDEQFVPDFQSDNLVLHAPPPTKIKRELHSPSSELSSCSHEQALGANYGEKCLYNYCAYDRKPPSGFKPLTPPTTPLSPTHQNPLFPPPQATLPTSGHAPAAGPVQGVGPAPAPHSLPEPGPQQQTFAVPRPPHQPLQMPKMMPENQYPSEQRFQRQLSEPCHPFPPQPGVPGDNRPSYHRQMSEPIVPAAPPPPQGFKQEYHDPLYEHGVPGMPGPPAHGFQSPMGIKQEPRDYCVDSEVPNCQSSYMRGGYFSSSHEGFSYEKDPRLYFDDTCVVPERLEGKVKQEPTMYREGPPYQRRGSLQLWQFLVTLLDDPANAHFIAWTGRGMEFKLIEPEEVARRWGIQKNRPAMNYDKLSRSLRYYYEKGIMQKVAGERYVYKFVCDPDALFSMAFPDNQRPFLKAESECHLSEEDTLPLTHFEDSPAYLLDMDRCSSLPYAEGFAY
Chain of CRX (O43186 whole entry): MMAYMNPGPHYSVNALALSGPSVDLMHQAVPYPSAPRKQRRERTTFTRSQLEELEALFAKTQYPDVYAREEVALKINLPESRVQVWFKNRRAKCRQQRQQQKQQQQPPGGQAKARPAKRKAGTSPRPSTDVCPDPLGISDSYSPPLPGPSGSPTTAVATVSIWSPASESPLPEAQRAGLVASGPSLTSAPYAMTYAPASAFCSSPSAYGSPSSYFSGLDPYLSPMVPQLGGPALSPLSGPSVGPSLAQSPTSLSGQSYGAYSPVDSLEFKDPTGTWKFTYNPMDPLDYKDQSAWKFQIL
Chain of HSF1 (Q00613 whole entry): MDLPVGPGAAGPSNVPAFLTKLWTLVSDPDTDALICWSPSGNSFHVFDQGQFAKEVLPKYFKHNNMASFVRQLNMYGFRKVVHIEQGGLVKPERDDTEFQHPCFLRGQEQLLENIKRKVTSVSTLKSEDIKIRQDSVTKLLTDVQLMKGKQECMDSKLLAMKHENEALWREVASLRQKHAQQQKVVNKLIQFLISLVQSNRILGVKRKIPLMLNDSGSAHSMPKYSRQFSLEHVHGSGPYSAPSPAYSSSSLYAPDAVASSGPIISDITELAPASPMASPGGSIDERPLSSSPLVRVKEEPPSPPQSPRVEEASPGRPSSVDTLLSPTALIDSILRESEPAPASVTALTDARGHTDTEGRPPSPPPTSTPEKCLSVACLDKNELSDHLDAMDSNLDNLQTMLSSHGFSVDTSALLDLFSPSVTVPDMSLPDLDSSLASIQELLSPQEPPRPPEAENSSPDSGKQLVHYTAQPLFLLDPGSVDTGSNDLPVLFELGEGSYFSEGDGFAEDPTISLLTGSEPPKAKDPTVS

Turning to CTCTTA, the binding signal with FEV was 1.34 fold enrichment (6-mer frequency, TF over GST control); with ETV5, 1.41 fold enrichment (6-mer frequency, TF over GST control); in the assay with HSF1, 1.52 fold enrichment (6-mer frequency, TF over GST control); with SPIC, 1.4 fold enrichment (6-mer frequency, TF over GST control); with ELF4, 1.32 fold enrichment (6-mer frequency, TF over GST control); with ELK4 it was 1.34 fold enrichment (6-mer frequency, TF over GST control). For the same sequence, the binding signal was 1.49 fold enrichment (6-mer frequency, TF over GST control) with ETV2; 1.27 fold enrichment (6-mer frequency, TF over GST control) with ELF3; 2.2 fold enrichment (6-mer frequency, TF over GST control) with CRX; 1.38 fold enrichment (6-mer frequency, TF over GST control) in the assay with ETV1; 1.45 fold enrichment (6-mer frequency, TF over GST control) with ERF; 1.5 fold enrichment (6-mer frequency, TF over GST control) with ETV3L. In addition, the binding signal in the assay with ETS2 is 1.33 fold enrichment (6-mer frequency, TF over GST control); with SPDEF it was 1.24 fold enrichment (6-mer frequency, TF over GST control); in the assay with ETV7 it was 1.28 fold enrichment (6-mer frequency, TF over GST control); in the assay with ELF5, 1.31 fold enrichment (6-mer frequency, TF over GST control); in the assay with ETV3 it was 1.38 fold enrichment (6-mer frequency, TF over GST control); with ETV6 it was 1.39 fold enrichment (6-mer frequency, TF over GST control).
